This is a sample that favours compounds with a hit; in the whole collection about 2.3% have one here.
CHO-K1 Ca antag: counter-screen for M1 antagonists: effect in parental CHO-K1 cells | AID 602250 | inhibition, % at 3 µM | ATP-induced calcium, Fluo-8 fluorescence | 360,000 tested, 0.6% active;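 active = inhibition above a per-plate cutoff, the plate's mean sample inhibition plus 3 SD, cut at about 24% in these data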;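 also: 0% = DMSO plus EC80 ATP and 100% = DMSO alone without ATP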
CHO-K1 Ca PAM: nonselective activator or artifact in parental CHO-K1 calcium assay; ATP EC20, Fluo-8 calcium fluorescence; 0% at ATP EC20, 100% at ATP max; AID 602247; 360,000 tested, 0.02% active; activation, % at 3 µM;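 active = activation above the run cutoff, the mean activation of all test compounds plus 3 SD, cut at about 40% in these data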;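 also: peak over basal fluorescence ratio in a 140 s read after ATP addition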
M1 PAM: human CHRM1 positive allosteric modulation. P11229. activation, % at 3 µM. CHO-K1 hM1, Fluo-8 calcium fluorescence, ACh EC20; 0% = ACh EC20, 100% = maximal ACh. 360,000 tested, 0.088% active; in the data active = activation above about 19%, passing the limit was not always enough
Target sequence (P11229 whole entry, looked up): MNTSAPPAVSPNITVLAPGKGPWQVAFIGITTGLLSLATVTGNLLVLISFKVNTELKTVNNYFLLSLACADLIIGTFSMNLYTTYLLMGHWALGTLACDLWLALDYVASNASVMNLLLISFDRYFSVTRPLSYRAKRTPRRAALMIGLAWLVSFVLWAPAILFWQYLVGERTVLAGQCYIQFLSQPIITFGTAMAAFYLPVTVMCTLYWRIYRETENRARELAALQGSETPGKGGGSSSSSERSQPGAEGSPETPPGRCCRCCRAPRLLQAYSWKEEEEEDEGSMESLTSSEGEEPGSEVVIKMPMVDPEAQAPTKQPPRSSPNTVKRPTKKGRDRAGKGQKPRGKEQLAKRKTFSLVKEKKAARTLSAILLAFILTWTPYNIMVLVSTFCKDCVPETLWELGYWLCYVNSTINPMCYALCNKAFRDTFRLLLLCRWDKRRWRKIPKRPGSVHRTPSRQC
CHO-K1 Ca ag: counter-screen for M1 agonists: effect in parental CHO-K1 cells. Fluo-8 calcium fluorescence; scaled to maximal ATP response, vehicle zero. activation, % at 3 µM. 360,000 tested, 0.48% active. AID 602248; in the data active = activation above about 15%;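 also: untransfected CHO-K1 host cells lacking M1 receptor as counterscreen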
CHRM1 antagonist: antagonists of human M1 muscarinic receptor; P11229; inhibition, % at 3 µM; 360,000 tested, 1.3% active; CHO-K1 hM1, Fluo-8 calcium fluorescence, ACh EC80 antagonist;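 active = percent inhibition above its own plate's cutoff, namely the mean of that plate's compound wells plus 3 SD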;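 also: peak over basal fluorescence ratio during 140 s after agonist addition; 0% = ACh EC80 plus DMSO and 100% = DMSO alone without agonist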
CHRM1 agonist: agonists of human M1 muscarinic receptor | CHO-K1 hM1, Fluo-8 calcium fluorescence, agonist mode; 0% DMSO, 100% acetylcholine EC100 | activation, % at 3 µM | AID 588814 | 360,000 tested, 0.33% active | P11229;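 active = activation above the run's mean compound activation plus 3 SD, cut at about 16% in these data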;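 also: peak over basal fluorescence ratio within a 140 s kinetic read after compound addition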
Numbers without * were called inactive; . = no result given.

SMILES | CHO-K1 Ca antag | CHO-K1 Ca PAM | M1 PAM | CHO-K1 Ca ag | CHRM1 antagonist | CHRM1 agonist
O=C(Nc1ccccc1C(F)(F)F)c1ncn[nH]1 | 0.9 | 2.2 | 7.3 | -0.5 | -14.4 | -3.0
CC(O)CN(CC(C)O)c1ccc2c(c1)Cc1cc([N+](=O)[O-])ccc1-2 (stereo not drawn) | 59.6* | -20.3 | -29.5 | 173.6* | 70.7* | 133.7*
C(=C\c1ccccc1)/CN1CCN(C(c2ccnc3ccccc23)c2nnnn2C2CCCC2)CC1 (stereo not drawn) | -2.9 | -4.5 | -25.8 | -0.4 | 69.8* | -5.7
CCOc1cc(C(=O)NC(CC(=O)O)c2ccc(OC3CCCC3)cc2)cc(OCC)c1OCC (stereo not drawn) | 31.9* | 1.5 | 10.5 | 3.3 | -16.4 | -5.0
CCOC(=O)C1CCCN(C(=O)CSc2ccc(NC(C)=O)cc2)C1 (stereo not drawn) | -13.3 | 15.6 | 9.8 | 1.1 | -21.4 | -2.6
O=C(CCCn1c(=O)c2sccc2n(CC(=O)OCc2ccccc2)c1=O)NCc1ccco1 | -5.9 | 22.2 | -9.4 | 5.5 | 27.7* | -1.9
COC(=O)c1ccccc1NC(=O)CSc1nc(N)cc(N)n1 | 26.2* | 0.8 | 6.4 | 0.0 | 2.2 | 2.3
Cc1ccc(Cl)cc1N1CCN(C(=O)C2CCN(S(=O)(=O)c3cccnc3)CC2)CC1 | 15.7 | -9.5 | -7.5 | 7.8 | 17.6 | 1.9
CN(C)C(=O)COn1c(SCC(=O)N(C)C)nc2ccccc2c1=O | 3.3 | 11.7 | -1.4 | 0.3 | 3.6 | -2.5
CCOC(=O)c1csc(-c2csc(CCNC(=O)c3ccccc3)n2)n1 | -2.3 | 6.7 | -15.5 | 4.6 | 10.9 | -1.3
Cc1c(NC(=O)c2cc(C(C)C)on2)c(=O)n(-c2ccccc2)n1C | 7.0 | -9.1 | -20.4 | 0.3 | 35.8* | -8.8
C[C@H](CO)N1C[C@H](C)[C@@H](CN(C)Cc2ccc(C(=O)O)cc2)Oc2ncc(-c3ccc(C(=O)N(C)C)cc3)cc2C1=O | 0.6 | -6.2 | 8.5 | 0.2 | -11.2 | -1.2
CCCCn1c(N)c(N(CC(C)C)C(=O)C2CCCN(C(=O)c3ccc(Cl)cc3)C2)c(=O)[nH]c1=O (stereo not drawn) | 3.3 | 8.3 | 3.9 | 0.0 | -7.9 | -3.2
CCN(CC#CCC1(O)c2ccccc2-c2ccccc21)C(C)C | 1.1 | 2.4 | -22.3 | -0.2 | 71.0* | -6.3
COc1cc(-c2nc3ccccn3c2NCC2CCCO2)ccc1O (stereo not drawn) | -2.3 | 14.0 | -12.6 | 5.0 | 24.1* | 1.7
Cc1cc(N2C(=O)C3C4CCC(C4)C3C2=O)no1 (stereo not drawn) | -3.3 | 6.8 | 3.4 | 0.3 | 2.5 | -0.2
COc1ccc(F)cc1-c1cc(NC(C)=O)c2ncc(-c3cc(OC)c(OC)c(OC)c3)n2c1 | 6.5 | 10.6 | -4.9 | 7.8 | 8.3 | 5.1
CC(Nc1nc(-c2cccnc2)nc2ccccc12)c1ccc(F)cc1 (stereo not drawn) | -7.3 | -2.3 | -16.8 | 2.0 | 20.7* | -9.9
Cc1onc(-c2ccccc2)c1C(=O)NNC(=O)c1ccccc1 | -15.2 | 12.4 | 10.4 | 0.4 | -16.8 | -2.5
CC(C)(O)C#Cc1ccc(CN2CCN(C3CCCCC3)C(CCO)C2)s1 (stereo not drawn) | -11.5 | 16.6 | -28.2 | 0.0 | 18.3 | -12.8
Cc1ccc(C(=O)NC(=S)NCC2CCCO2)cc1[N+](=O)[O-] (stereo not drawn) | -8.7 | -0.5 | 10.7 | 0.5 | -9.5 | -0.9
Oc1ccccc1N1CCN(C(=S)Nc2ccc(SC(F)F)cc2)CC1 | -4.9 | 17.1 | -6.2 | 12.8 | 25.5 | 2.0
CN(C)CCOC(=O)C1(c2ccccc2)CCCC1 | -4.3 | 12.9 | -23.4 | 0.8 | 99.6* | -5.0
CCOC(=O)C1CCCN(CCc2ccccc2)C1 (stereo not drawn) | -5.1 | 6.3 | -11.7 | 0.5 | 48.8* | 18.3*
O=C(c1cc(C2CC2)nn1-c1ccccc1)N1CCN(c2ccccc2O)CC1 | -6.0 | 7.1 | -0.5 | 2.2 | 4.9 | -1.5
O=c1c(C(c2ccc(O)cc2)c2c(O)nc3n(c2=O)CCS3)c(O)nc2n1CCS2 | 24.5* | -7.9 | 15.5 | -0.3 | -8.6 | 1.4
CC[N+](CC)(CC#Cc1ccccc1)CC#Cc1ccccc1 | -11.1 | 8.2 | -20.1 | 0.3 | 41.7* | -7.2
COc1cn(-c2ccccc2)nc1C(=O)NCc1ccccc1 | -16.1 | 5.0 | 32.6* | -0.5 | -27.0 | 2.0

Assay outcomes from PubChem.
